# PubChem BioAssay
# The source made the active and inactive calls.
# Legend:
# [1] = system: PRMT1 (protein arginine N-methyltransferase 1); assay: PRMT1 binders on small-molecule microarrays, primary screen, biochemical, small-molecule microarray, 635 nm fluorescence (AID 1088); settings: small-molecule microarray binding, higher = more signal;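 note: binding of Prmt1 protein to compounds spotted on small-molecule microarray slides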
# [2] = yeast growth modulation, basal conditions, primary screen, YJM789 clinical isolate, OD600, 24 h (AID 1089);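 note: growth of clinical yeast isolate S. cerevisiae YJM 789 seeded 1000 cells per well; test concentration not given here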; settings: S. cerevisiae YJM789 growth, higher = more signal, called active from +8 up or from −8 down
# [3] = fission yeast growth modulation, primary screen, strain 972, OD600, 24 h, no modulator (AID 1090);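 note: basal condition with compound alone and no growth modifier present; test concentration not given here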; settings: S. pombe 972 growth, higher = more signal, called active from +8 up or from −8 down
# [4] = S. cerevisiae growth modulation with rapamycin, primary screen, strain BY4716, OD600, 96 h (AID 1091); settings: higher = more signal, called active from +8 up or from −8 down; note: test concentration not given here
# [5] = molecular target: Torsin-1A-interacting protein 2 (Homo sapiens) (UniProt Q8NFQ8); assay: LULL1 binders on small-molecule microarray, primary screen, cell lysate, human LULL1 lysate, 635/667 nm fluorescence (AID 1092); settings: hLULL1 lysate binding, 635 nm fluorescence, higher = more signal;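 note: probe is lysate of COS7 cells overexpressing human LULL1; score merges per-feature 667 nm fluorescence with signal-to-noise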
# Sequence of Torsin-1A-interacting protein 2 (Homo sapiens) (Q8NFQ8 whole entry, looked up): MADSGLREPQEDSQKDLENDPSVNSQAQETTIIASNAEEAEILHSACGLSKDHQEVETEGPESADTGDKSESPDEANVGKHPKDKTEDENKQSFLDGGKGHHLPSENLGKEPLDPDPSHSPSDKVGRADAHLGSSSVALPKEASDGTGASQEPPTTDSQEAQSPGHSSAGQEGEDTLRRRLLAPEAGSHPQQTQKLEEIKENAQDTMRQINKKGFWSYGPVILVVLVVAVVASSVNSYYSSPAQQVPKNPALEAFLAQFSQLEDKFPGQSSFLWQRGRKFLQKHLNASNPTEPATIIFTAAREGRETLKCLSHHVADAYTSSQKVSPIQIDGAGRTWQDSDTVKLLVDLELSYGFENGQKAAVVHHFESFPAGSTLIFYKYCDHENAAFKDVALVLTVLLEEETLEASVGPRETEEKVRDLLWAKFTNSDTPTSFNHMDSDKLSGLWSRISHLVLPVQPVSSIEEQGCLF
# [6] = E. coli growth modulation, two-sided OD650, primary screen, E. coli filamentation project, strain DRC41, 24 h (AID 1093); settings: OD650, 24 h, higher = more signal, called active from +8 up or from −8 down;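 note: MC1000 strain lacking acrAB efflux and sulA so SOS filamentation is blocked; test concentration not given here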
# [7] = small-molecule microarray binders of probe aLefty2, primary screen, biochemical, biotinylated probe, 635/667 nm fluorescence (AID 1094); settings: higher = more signal;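 note: score merges spot fluorescence near 667 nm with spot signal-to-noise ratio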
# [8] = system: Noggin (protein binding on small-molecule microarray); assay: Noggin binders on small-molecule microarray, primary screen, biochemical, 635/667 nm fluorescence (AID 1095); settings: 635 nm fluorescence, higher = more signal;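 note: score merges 667 nm feature fluorescence with signal to noise over triplicate slides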
# [9] = molecular target: Neurogenic locus notch homolog protein 3 (Homo sapiens) (UniProt Q9UM47); assay: NOTCH3 binders on small-molecule microarray, primary screen, biochemical, 635/667 nm fluorescence (AID 1096); settings: NOTCH3 binding, 635 nm fluorescence, higher = more signal
# Sequence of Neurogenic locus notch homolog protein 3 (Homo sapiens) (Q9UM47 whole entry, looked up): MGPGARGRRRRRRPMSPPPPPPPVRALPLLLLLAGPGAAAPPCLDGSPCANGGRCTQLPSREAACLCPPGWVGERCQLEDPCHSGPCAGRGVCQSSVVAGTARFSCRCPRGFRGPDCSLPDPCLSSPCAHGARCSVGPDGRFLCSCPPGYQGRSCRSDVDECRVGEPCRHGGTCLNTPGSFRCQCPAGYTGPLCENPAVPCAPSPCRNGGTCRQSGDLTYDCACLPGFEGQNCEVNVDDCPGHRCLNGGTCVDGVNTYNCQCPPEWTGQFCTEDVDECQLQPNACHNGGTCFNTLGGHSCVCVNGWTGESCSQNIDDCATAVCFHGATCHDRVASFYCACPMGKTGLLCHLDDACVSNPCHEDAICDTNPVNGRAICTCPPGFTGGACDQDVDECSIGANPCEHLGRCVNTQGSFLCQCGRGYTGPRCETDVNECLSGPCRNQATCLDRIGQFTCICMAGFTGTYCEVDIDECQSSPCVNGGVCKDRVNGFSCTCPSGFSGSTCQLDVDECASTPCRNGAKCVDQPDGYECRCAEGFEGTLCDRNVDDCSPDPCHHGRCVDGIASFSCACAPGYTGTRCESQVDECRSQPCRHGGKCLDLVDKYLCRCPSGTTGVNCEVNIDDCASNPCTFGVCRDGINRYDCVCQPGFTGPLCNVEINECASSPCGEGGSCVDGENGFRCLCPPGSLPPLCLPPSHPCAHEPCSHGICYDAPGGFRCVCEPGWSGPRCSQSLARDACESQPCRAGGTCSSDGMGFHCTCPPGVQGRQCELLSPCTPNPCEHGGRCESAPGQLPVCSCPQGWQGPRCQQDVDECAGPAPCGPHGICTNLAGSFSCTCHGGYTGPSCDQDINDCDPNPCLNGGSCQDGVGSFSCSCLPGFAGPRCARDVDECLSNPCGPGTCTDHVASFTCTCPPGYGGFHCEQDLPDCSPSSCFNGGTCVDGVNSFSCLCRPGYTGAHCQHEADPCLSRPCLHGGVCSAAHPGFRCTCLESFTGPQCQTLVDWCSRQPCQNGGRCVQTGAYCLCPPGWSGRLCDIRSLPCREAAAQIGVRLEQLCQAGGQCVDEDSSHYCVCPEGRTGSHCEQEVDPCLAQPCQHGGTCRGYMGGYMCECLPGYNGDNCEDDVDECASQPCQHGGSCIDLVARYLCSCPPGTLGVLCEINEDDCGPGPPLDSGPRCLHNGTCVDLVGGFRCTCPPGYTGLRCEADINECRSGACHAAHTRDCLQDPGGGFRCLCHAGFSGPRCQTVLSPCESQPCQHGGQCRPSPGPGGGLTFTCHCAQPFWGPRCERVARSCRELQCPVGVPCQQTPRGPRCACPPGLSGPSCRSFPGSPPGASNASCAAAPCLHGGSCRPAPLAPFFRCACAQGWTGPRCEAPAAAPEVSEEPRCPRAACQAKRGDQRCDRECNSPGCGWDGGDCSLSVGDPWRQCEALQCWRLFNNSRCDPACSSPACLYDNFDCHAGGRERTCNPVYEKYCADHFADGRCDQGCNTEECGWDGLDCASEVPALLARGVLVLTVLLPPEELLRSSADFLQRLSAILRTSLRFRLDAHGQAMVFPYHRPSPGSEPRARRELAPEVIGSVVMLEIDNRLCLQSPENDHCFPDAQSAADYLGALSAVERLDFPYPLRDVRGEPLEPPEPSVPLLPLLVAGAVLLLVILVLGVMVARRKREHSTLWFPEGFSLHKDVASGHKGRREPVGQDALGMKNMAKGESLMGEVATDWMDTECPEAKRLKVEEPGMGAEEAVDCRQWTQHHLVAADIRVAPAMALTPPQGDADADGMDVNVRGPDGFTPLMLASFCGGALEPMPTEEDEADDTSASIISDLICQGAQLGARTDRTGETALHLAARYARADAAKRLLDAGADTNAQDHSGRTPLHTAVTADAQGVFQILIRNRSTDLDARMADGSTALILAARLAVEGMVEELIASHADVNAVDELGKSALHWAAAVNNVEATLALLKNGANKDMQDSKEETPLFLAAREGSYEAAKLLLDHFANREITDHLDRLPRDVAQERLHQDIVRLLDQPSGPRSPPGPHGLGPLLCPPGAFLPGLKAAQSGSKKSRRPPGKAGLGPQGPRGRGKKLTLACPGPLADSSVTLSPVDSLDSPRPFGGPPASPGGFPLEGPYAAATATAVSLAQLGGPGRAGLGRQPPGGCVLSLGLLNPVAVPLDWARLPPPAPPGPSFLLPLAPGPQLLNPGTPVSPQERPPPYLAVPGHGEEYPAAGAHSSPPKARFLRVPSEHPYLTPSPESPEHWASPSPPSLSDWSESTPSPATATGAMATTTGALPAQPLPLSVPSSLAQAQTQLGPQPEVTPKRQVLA
# [10] = small-molecule microarray binders of probe aEGFR, primary screen, biochemical, biotinylated probe, 635/667 nm fluorescence (AID 1097); settings: higher = more signal;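 note: probe is a biotinylated anti-EGFR antibody binding compounds printed on slides; score combines fluorescence near 667 nm and signal to noise of each spot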
SMILES,composite z-score [1],z-score [2],z-score [3],z-score [4],composite z-score [5],z-score [6],composite z-score [7],composite z-score [8],composite z-score [9],composite z-score [10]
OCCCC1=CC(c2cccs2)N(Cc2cccc(OC(F)(F)F)c2)CC1 (stereo not given),0.532,-2.28 (inactive),-14.6 (active),1.15 (inactive),0.365,-0.15 (inactive),-0.0998,0.0008,-0.602,-0.115
CC(C)C(CO)N1C(=O)[C@@H]2[C@H]3C(=O)OCC=C[C@H]3OC23C=CCN(Cn2nnc4ccccc42)C(=O)[C@@H]13 (stereo not given in full),-0.0697,1.14 (inactive),1.13 (inactive),0.779 (inactive),0.704,0.701 (inactive),-0.262,-2.09,-0.254,-0.2
CCCC=C(CCC)[C@@H](NS(=O)(=O)c1ccccc1)c1ccc(C(F)(F)F)cc1,1.39,0.3 (inactive),1.39 (inactive),12.1 (active),3.47,-0.644 (inactive),0.413,0.554,1.08,0.132
CN(C)CCCCCCNC(=O)[C@@H]1C[C@@H]2C(=O)NCC(=O)N2[C@@H]1c1ccc(O)cc1,1.53,-1.2 (inactive),-0.639 (inactive),-0.296 (inactive),2.72,-0.427 (inactive),-0.16,1.47,1.04,-0.0304
Cc1ccc(S[C@]2(C(=O)NCCN3CCOCC3)CC(=O)N(C3Cc4ccccc4C3)[C@@H]2c2ccc(CO)cc2)cc1,1.42,-0.432 (inactive),-0.291 (inactive),-0.0611 (inactive),2.77,0.7 (inactive),-0.0928,-1.11,-0.521,-0.222
CCCNC(=O)[C@@]1(Sc2ccc(C)cc2)CC(=O)N(Cc2ccccc2)[C@@H]1c1ccc(CO)cc1I,0.933,-1.09 (inactive),-1.46 (inactive),0.605 (inactive),0.869,0.605 (inactive),-0.0866,0.54,0.282,-0.11
COC(=O)[C@@]1(Cc2ccc(OC)cc2)[C@H]2c3cc(C(=O)N(C)C)n(Cc4cc(C)n(C)n4)c3C[C@H]2CN1C(=O)c1ccccc1,0.847,0.296 (inactive),0.134 (inactive),0.562 (inactive),3.99,-1.13 (inactive),0.14,0.119,0.598,0.0423
CN1C(=O)C2C=CC(C(O)C3CCCCC3)N(N(c3ccccc3)c3ccccc3)C2C1=O (stereo not given),0.102,0.345 (inactive),1.25 (inactive),0.4 (inactive),2.5,-0.989 (inactive),0.368,-0.539,-0.396,0.114
C=CCC(OC(C)=O)[C@@H]1[C@@H](N(Cc2ccc(-c3ccccc3)cc2)C(=O)c2cccc3ccccc23)c2cc(OCCCO)ccc2N1C(=O)c1ccc2ccccc2n1 (stereo not given in full),0.171,-0.288 (inactive),-0.283 (inactive),-0.291 (inactive),0.53,0.488 (inactive),0.0469,-0.0394,0.336,0.045
NC(=O)NCC#Cc1ccc2c(c1)[C@]1(C(=O)N2)[C@H](c2ccc(OCCO)cc2)N2[C@H](c3ccccc3)[C@H](c3ccccc3)OC(=O)[C@H]2[C@@H]1C(=O)N1CCN(c2ncccn2)CC1,1.34,1.77 (inactive),0.494 (inactive),4.43 (inactive),1.6,1.31 (inactive),-0.0933,1.63,0.772,-0.15
CN(C)C(=O)[C@@]1(CCC(=O)OC(C)(C)C)COC(c2ccc(OCCCO)cc2)=N1,1.32,-0.321 (inactive),-0.369 (inactive),-0.501 (inactive),3.78,0.771 (inactive),0.112,0.74,0.0673,-0.122
C[C@H]1ON(c2ccccc2)[C@@H](c2ccccc2)[C@@H]1C(=O)N1C(=O)OC[C@@H]1c1ccccc1,0.648,0.386 (inactive),-0.0839 (inactive),-0.299 (inactive),0.352,-0.0337 (inactive),-0.159,0.743,0.848,-0.0409
CC(C)CNC(=O)[C@@]1(c2ccc([N+](=O)[O-])cc2)CC(=O)N(C(C)C)[C@@H]1c1ccc(CO)cc1,0.808,-0.655 (inactive),-0.182 (inactive),-0.812 (inactive),2.03,0.738 (inactive),-0.147,-0.641,-0.143,-0.13
O=C(C=C(CC(O)c1cccc(Cl)c1)OCCF)OCCF (stereo not given),-1.87,-2.44 (inactive),0.291 (inactive),-0.582 (inactive),0.0714,-0.106 (inactive),-0.166,-1.22,-1.11,-0.128
